Read-out in experiment [1]: Interleukin-8 (IL8), CXCL8 (gene 3576)
Briefly: BSK_3C_IL8: BioMAP Diversity Plus: 3C Assay for Interleukin-8 (IL8) Biomarker Activity (AID 2283020). Particulars: primary human endothelial cells (HUVEC); actives raise or lower the signal. The method in brief:
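Primary human umbilical vein endothelial cells (3C system) were exposed to test chemical for 24 h, then IL-8 was quantified by ELISA. Responses were fitted bidirectionally against DMSO vehicle as baseline.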

Read-out in experiment [2]: Monokine induced gamma interferon (MIG), CXCL9 (gene 4283)
As to the kind of experiment: BSK_3C_MIG: BioMAP Diversity Plus: 3C Assay for Monokine induced gamma interferon (MIG) Biomarker Activity (AID 2283021).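 On AC50: MIG protein level measured by immunoassay in the treated endothelial cultures.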 The note with it: primary human endothelial cells (HUVEC); actives raise or lower the signal. The method in brief:
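Primary human umbilical vein endothelial cells in the 3C system were exposed to chemical for 24 h, after which MIG was quantified by ELISA. Activity was fitted bidirectionally against DMSO as negative control and baseline.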

Experiment [3] concerns the target human Vitamin D Receptor (VDR), VDR (gene 7421) (UniProt P11473). As to the kind of experiment: ATG_VDR_TRANS: Attagene TRANS-FACTORIAL HepG2 Assay for human Vitamin D Receptor (VDR) (AID 2283022; active means hit-call score of the fitted dose curve at least 0.9, where 1 is the maximum). In a few lines: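 Multiplexed TRANS reporter in HepG2; 24 h treatment; reporter mRNA by RT-PCR plus capillary electrophoresis; upregulation scored relative to DMSO.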

A short description of experiment [4]: BSK_3C_SRB: Viability Assessment in the BioMAP Diversity Plus: 3C Assay (AID 2283023).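 Further: cells read 24 h after compound dosing; fitted both ways against DMSO so a hit may be signal rise or drop.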 Particulars: primary human endothelial cells (HUVEC). In a few lines:
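Overt cytotoxicity is gauged in parallel confluent HUVEC cultures by SRB total-protein staining at the time of biomarker measurement, 24 h after dosing. Gain or loss of signal is fitted versus DMSO.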

Read-out in experiment [5]: Matrix Metallopeptidase 1 (MMP1), MMP1 (gene 4312)
As to the kind of experiment: BSK_BE3C_MMP1: BioMAP Diversity Plus: BE3C Assay for Matrix Metallopeptidase 1 (MMP1) Biomarker Activity (AID 2283024). The note with it: primary human bronchial epithelial cells; actives raise or lower the signal. In a few lines:
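Primary human bronchial epithelial cells were dosed with test chemicals, and MMP1 levels were measured by ELISA 24 h later. Data were fitted bidirectionally against DMSO as the negative control and activity baseline.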

Experiment [6] can be described thus: BSK_3C_Vis: BioMAP Diversity Plus: 3C Assay for Morphology Visualization (AID 2283025).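 Further: fitted both ways so gain or loss versus DMSO counts.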 The note with it: primary human endothelial cells (HUVEC). The method in brief:
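Human umbilical vein endothelial cells in the 3C system were imaged by light microscopy 24 h after chemical dosing to record cell morphology. Activity was fitted bidirectionally against DMSO as negative control and baseline; the endpoint serves as a background control.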

A short description of experiment [7]: BSK_4H_SRB: Viability Assessment in the BioMAP Diversity Plus: 4H Assay (AID 2283027).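 Further: cells exposed to compound for 24 h before staining.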 Particulars: primary human endothelial cells (HUVEC). The method in brief: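 Absorbance at 560 nm of SRB-stained total protein served as the viability read-out in confluent primary human umbilical vein endothelium 24 h after chemical treatment. Curves were fitted bidirectionally against DMSO as negative control.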

Read-out in experiment [8]: Thrombomodulin, THBD (gene 7056)
Briefly: BSK_3C_Thrombomodulin: BioMAP Diversity Plus: 3C Assay for Thrombomodulin Biomarker Activity (AID 2283029). The note with it: primary human endothelial cells (HUVEC); actives raise or lower the signal. The method in brief: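 Primary human umbilical vein endothelial cells (3C system) were exposed to chemical for 24 h, then thrombomodulin levels were measured by ELISA. Activity was fitted bidirectionally against the DMSO negative control as baseline.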

Experiment [9] is described as follows: BSK_BE3C_SRB: Viability Assessment in the BioMAP Diversity Plus: BE3C Assay (AID 2283028).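 On AC50: fitted both ways so AC50 may mark signal gain or loss versus DMSO.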 The note with it: primary human bronchial epithelial cells. In a few lines: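 SRB total-protein staining (0.1%, after TCA fixation) of chemically dosed human bronchial epithelial primary cells at 24 h; DMSO serves as the negative control for bidirectional curve fitting.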

Read-out in experiment [10]: Pselectin, SELP (gene 6403)
Briefly: BSK_4H_Pselectin: BioMAP Diversity Plus: 4H Assay for Pselectin Biomarker Activity (AID 2283026). Particulars: primary human endothelial cells (HUVEC); actives raise or lower the signal. In a few lines:
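Primary human umbilical vein endothelial cells were exposed to test chemical for 24 h, then cell-surface P-selectin was quantified by ELISA. Activity was fitted bidirectionally against DMSO as negative control and baseline.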

Results filed as inconclusive are left out. A structure can be active in one record and inactive in another. The source made the active and inactive calls. How the source made its calls, unless noted: active means hit-call score of the fitted dose curve at least 0.9, where 1 is the maximum; inactive means score below 0.9.

Here are results for 14 molecules from PubChem BioAssay (EPA / NIEHS).

human Vitamin D Receptor (VDR), VDR (gene 7421), sequence (P11473 whole entry, looked up): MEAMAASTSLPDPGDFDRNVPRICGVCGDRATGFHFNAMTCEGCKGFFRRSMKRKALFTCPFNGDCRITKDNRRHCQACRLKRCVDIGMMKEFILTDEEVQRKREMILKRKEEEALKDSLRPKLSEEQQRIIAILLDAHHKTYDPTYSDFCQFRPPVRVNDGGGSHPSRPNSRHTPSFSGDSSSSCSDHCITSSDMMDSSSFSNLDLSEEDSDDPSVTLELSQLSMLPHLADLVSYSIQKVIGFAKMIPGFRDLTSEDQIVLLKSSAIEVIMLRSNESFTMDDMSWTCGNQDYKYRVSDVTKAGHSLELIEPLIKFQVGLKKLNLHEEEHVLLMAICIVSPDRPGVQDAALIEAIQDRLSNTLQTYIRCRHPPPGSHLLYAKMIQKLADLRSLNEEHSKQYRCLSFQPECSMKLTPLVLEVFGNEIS

Turning to `Cc1c(F)c(F)c(COC(=O)C2C(/C=C(\Cl)C(F)(F)F)C2(C)C)c(F)c1F` (stereo not drawn), the outcome in experiment [1], in experiment [2], in experiment [3], in [5], in experiment [7] and in experiment [8] was inactive. In addition, the values for the half-maximal activity concentration (AC50) in experiment [4] and in experiment [6] were 13.7 µM (active) and 9.8 µM (active), respectively.
Turning to `COc1nc(NC(C)C)nc(NC(C)C)n1`, the result in [1], in [2], in experiment [3], in experiment [4], in [5] and in experiment [6] was inactive. Further, the result in experiment [7] and in experiment [9] was inactive. The AC50 in experiment [8] was 0.148 µM (active).
In the case of `CCOc1cc(Oc2ccc(C(F)(F)F)cc2Cl)ccc1[N+](=O)[O-]`, the result in experiment [1], in [2], in [6] and in [7] was inactive. The AC50 is 14.1 µM (active) in [4], 7.63 µM (active) in [5], 6.77 µM (active) in experiment [9] and 4.94 µM (active) in experiment [8].
Take `COC(=O)C=C(C)OP(=O)(OC)OC`: the outcome in [1], in [2], in [4], in experiment [5], in experiment [6] and in [10] was inactive. For the same molecule, the result in experiment [9] and in experiment [8] was inactive.
As to `CCON=C(CC)C1=C(O)CC(c2c(C)cc(C)cc2C)CC1=O` (stereo not drawn), the result in [1], in [2], in experiment [4], in experiment [5], in experiment [6] and in [9] was inactive. The result in experiment [8] was inactive.
Regarding `N#Cc1nn(-c2c(Cl)cc(C(F)(F)F)cc2Cl)c(N)c1S(=O)C(F)(F)F` (stereo not drawn), the concentration at half-maximal activity (AC50) in [1] was 27.8 µM (active); in [4] it was 32.8 µM (active); in experiment [6], 37.5 µM (active); in [9], 18 µM (active). In addition, the outcome in [2], in [3], in [5] and in experiment [8] was inactive.
Take `COP(N)(=O)SC` (stereo not drawn): the outcome in [1], in experiment [2], in [4], in experiment [5], in experiment [6] and in [9] was inactive. In addition, the outcome in experiment [8] was inactive.
Consider `CCCCNC(=O)n1c(NC(=O)OC)nc2ccccc21`, for which the outcome in experiment [1], in [2], in [3], in [5], in experiment [9] and in experiment [8] was inactive. Further, the concentration at half-maximal activity (AC50) is 8.93 µM (active) in [4] and 9.8 µM (active) in [6].
Consider `CCCCC(CC)COC(=O)c1ccccc1C(=O)OCC(CC)CCCC` (stereo not drawn), for which the outcome in experiment [1], in experiment [2], in experiment [5] and in experiment [8] was inactive. Also, the concentration at half-maximal activity (AC50) in [4] is 10.5 µM (active); in experiment [6] it was 39 µM (active); in experiment [9], 11 µM (active).
On to `CS/C(C)=N/OC(=O)N(C)SN(C)C(=O)O/N=C(\C)SC`, for which the concentration at half-maximal activity (AC50) is 29.7 µM (active) in experiment [1]; 35.1 µM (active) in [2]; 26.5 µM (active) in [4]; 11.9 µM (active) in experiment [6]; 28.6 µM (active) in experiment [9]. Besides, the outcome in [5] and in experiment [8] was inactive.
Consider `O=C(O)c1nc(Cl)ccc1Cl`, for which the result in experiment [1], in experiment [2], in experiment [4], in experiment [5], in experiment [6] and in experiment [9] was inactive. The result in experiment [8] was inactive. Also, in experiment [6], the half-maximal activity concentration (AC50) is 39 µM (active).
For `CCOP(=S)(OCC)SCn1c(=O)oc2cc(Cl)ccc21`, the result in experiment [1], in experiment [2], in experiment [5], in experiment [9] and in experiment [8] was inactive. Also, the AC50 in [4] is 30.2 µM (active); in experiment [6] it was 39 µM (active); in [10], 29.6 µM (active).
For `Fc1ccc(Oc2ccnc3cc(Cl)cc(Cl)c23)cc1`, the concentration at half-maximal activity (AC50) in experiment [1] is 31.5 µM (active); in [2], 31.2 µM (active); in experiment [4], 22.9 µM (active); in [5] it was 35.9 µM (active); in [6], 29.4 µM (active); in experiment [10], 23 µM (active). For the same molecule, the half-maximal activity concentration (AC50) in [9] is 32.8 µM (active). Besides, the outcome in experiment [8] was inactive.
On to `CC(Oc1ccc(Cl)cc1Cl)C(=O)O` (stereo not drawn), for which the outcome in [1], in experiment [2], in [4], in experiment [5], in experiment [6] and in [9] was inactive. In addition, the outcome in experiment [8] was inactive.
